B2AR arrestin ag: ADRB2 beta-arrestin recruitment | P07550 | HTLA Tango cells, beta-arrestin recruitment, luciferase luminescence, 18 h | Potency, µM (titrated, usually from 46.1 µM), actives largely listed as activators | 44,000 tested, under 10 active;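 further: potency means the concentration at half of the fitted maximal effect; 0% = DMSO and full agonism = EC100 isoproterenol or metaproterenol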
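Tango cell line, 1% FBS DMEM; cpd titration up to 46 microM; 18 hr, 37 degrees C, 5% CO2. Luciferin/ATP substrate mix added, 15 min RT, luminescence. %Activity, CRC fitting, curve-class categorization.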
PTAP-TSG101 blk: inhibitors of HIV-1 PTAP binding to human TSG101, validation | Q99816 | Fluorescence polarization, FITC-PTAP peptide/Tsg101, 20 min | Potency, µM (highest dose often 115 µM), most hits filed as inhibitors | 44,000 tested, under 10 active; further: potency means the concentration at half of the fitted maximal effect; 0% is about no effect
Target sequence (Q99816 whole entry, looked up): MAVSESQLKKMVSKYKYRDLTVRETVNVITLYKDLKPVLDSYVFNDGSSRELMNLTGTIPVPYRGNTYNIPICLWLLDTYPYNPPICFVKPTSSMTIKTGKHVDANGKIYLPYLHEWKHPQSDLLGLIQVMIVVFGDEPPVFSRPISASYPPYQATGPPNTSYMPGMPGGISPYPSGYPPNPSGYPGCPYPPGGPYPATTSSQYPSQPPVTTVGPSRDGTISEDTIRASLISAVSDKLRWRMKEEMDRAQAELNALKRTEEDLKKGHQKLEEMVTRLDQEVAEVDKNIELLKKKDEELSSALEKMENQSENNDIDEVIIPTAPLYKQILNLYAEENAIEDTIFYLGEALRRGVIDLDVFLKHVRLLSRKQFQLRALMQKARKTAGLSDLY
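The Tsg101 binding domain, at 10 uM final, is mixed with compound and a FITC peptide bearing the PTAP motif (50 nM final). After 20 min at r.t., polarization is measured; actives defined by CRC class, efficacy cut-off 60% inhibition.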
GALK inh: GALK (human) enzyme inhibition | P51570 | recombinant GALK, Kinase-Glo ATP luminescence, 1 h | Potency, µM (doses to about 57.5 µM), inactives show at the highest dose activity, negative = inhibition, hits mostly inhibitors | 44,000 tested, under 10 active | AID 1347072;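 further: plate controls were full GALK reaction for no effect and reaction lacking GALK for full effect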
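Reactions with and without enzyme served as controls. GALK at 5 nM phosphorylates 100 uM galactose using 35 uM ATP (HEPES pH 8.0, Mg2+) for 1 h at RT, with luminescence read 10 min after adding Kinase-Glo Plus.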
OvCa metastasis: blocks SKOV3ip1 adhesion and invasion in omental model | SKOV3ip1-GFP adhesion/invasion on 3D omental model, fluorescence | Potency, µM (series often up to 45.8 µM), without a hit: at the top dose activity change, negative = inhibition, most hits filed as inhibitors | 46,000 compounds, 0.1% hits | AID 1963576;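 further: potency means the concentration at half of the fitted maximal effect; plate controls were DMSO wells for no effect and tomatine positive control wells for full effect; nearly all actives have a fitted effect of over 65% in size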
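Adhesion/invasion was scored as fixed GFP-labeled SKOV3ip1 cell counts (488/509 nm), normalized to DMSO and tomatine controls. Cancer cells in serum-free medium, with four compound doses (0.36-46 umol/L), sat 2 hr at RT then 16 hr at 37 C on a 48 hr fibroblast/mesothelial/ECM culture.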
GPR32 ag: agonists of human resolvin D1 receptor DRV1 (GPR32). O75388. CHO-K1 GPR32 beta-arrestin PathHunter luminescence, 90 min; zero percent set by DMSO-only wells. activation, % at 76.9 µM. 48,000 compounds, 2.5% hits. AID 1346428;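 active means activation of at least 60% and not above a set upper limit, about 1 call in 100 departs from these limits; inconclusive means activation of 40% to 60%, or above that upper limit; inactive means activation under 40%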; further: 0% is about no effect
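Beta-arrestin recruitment read-out: luminescence from complemented beta-Gal in CHO-K1 GPR32 PathHunter cells, measured 1 h after detection reagent at ambient temperature following 90 min compound exposure at 37 °C; DMSO served as basal (EC0) control.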
NTMT1 inhibitor: blocks human N-terminal methyltransferase 1 activity; Q9BV86; NTMT1 MTase-Glo SAH luminescence, purified enzyme; Potency, µM (series often up to 114 µM), for inactives: top-dose activity change, negative = inhibition, actives largely listed as inhibitors; 59,000 compounds, 2.5% hits; AID 1645870;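 further: potency means the concentration at half of the fitted maximal effect; plate controls were DMSO vehicle for no effect and no enzyme for full effect; nearly all actives have a fitted effect of over 65% in size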
Target sequence (Q9BV86 whole entry, looked up): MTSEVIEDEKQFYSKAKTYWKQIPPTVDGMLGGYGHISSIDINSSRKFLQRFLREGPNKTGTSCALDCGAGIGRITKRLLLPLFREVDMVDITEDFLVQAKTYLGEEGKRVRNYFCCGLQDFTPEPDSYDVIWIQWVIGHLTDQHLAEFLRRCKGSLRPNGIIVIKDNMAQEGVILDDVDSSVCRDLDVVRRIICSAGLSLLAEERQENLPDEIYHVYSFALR
* marks the source's active call; other numbers are inactive results; i = inactive; ? = inconclusive; / = no result given; ! = not confirmed by another sample; [ ] = remark or other dose. This is a sample that favours compounds with a hit; in the whole collection about 3.8% have one here. Unless noted, the call rests on the fitted dose curve; in most records, active means well fitted curve in the direction sought with a large enough effect; inconclusive means small, poorly fitted or top-dose-only effect, or another doubt; inactive means no such curve, though single readings can be large; an effect the other way counts as inactive or inconclusive.

SMILES	B2AR arrestin ag	PTAP-TSG101 blk	GALK inh	OvCa metastasis	GPR32 ag	NTMT1 inhibitor
Cc1ccc(NC(=O)Nc2cccc(C)n2)cc1	i	i	0%	?	65*	-3%
COc1ccc(C(=O)N2CCC(c3nc4ccccc4s3)CC2)cc1Cl	i	i	-5%	-12%	76*	2%
O=[N+]([O-])c1ccccc1NCc1ccc(O)c2ncccc12	/	/	/	/	/	-5%
COc1ccc(OC)c(CCNC(=O)c2ccc3c(c2)c(C)c(C)n3Cc2ccccc2)c1	i	i	-1%	i	-12	3%
COc1cc(Nc2nc(-c3ccncc3)nc3ccccc23)ccc1N1CCN(C)CC1	/	/	/	/	/	8.9µM*
CC(=O)c1cccc(Nc2nc(-c3ccccc3Cl)nc3ccccc23)c1	i	i	-3%	i	15	11%
CCOc1ccc(-c2cc(CCCC(=O)NCCc3cc(OC)c(OC)c(OC)c3)no2)cc1	i	i	-1%	-1%	72*	-1%
O=C(CCn1c(=O)c2sccc2n(Cc2ccc(F)cc2Cl)c1=O)NCc1ccc2c(c1)OCO2	i	i	5%	-2%	-17	12%
COc1cc(Nc2nc(-c3ccncc3)nc3ccccc23)ccc1NS(C)(=O)=O	/	/	/	/	/	-1%
CCCCN(CC)CCCNC(=O)C1CCCN(c2ncnc3c2nc2n3CCCCC2)C1 (stereo unspecified)	i	i	-5%	6%	-7	-10%
Cc1ccc(Cn2c(C)c(CNCC(C)c3ccccc3)c(C(=O)O)c2C)cc1 (stereo unspecified)	i	i	-1%	15%	75*	-2%
Cc1c(Cl)cccc1NC(=O)CSc1ncc(S(=O)(=O)c2ccc(C(C)C)cc2)c(=O)[nH]1	i	i	?	1%	?	?
COc1cccc(C(=O)NCCc2csc3nc(-c4ccccc4F)nn23)c1OC	i	i	1%	6%	68*	10%
CCOC(=O)C1=C(C)NC(=O)NC1c1cn(-c2ccccc2)nc1-c1ccc(OC(C)C)cc1 (stereo unspecified)	i	i	-15%	-13%	-7	0%
Cc1cccc(N2CCN(c3ccc(NC(=O)c4ccccc4)cc3C(=O)O)CC2C)c1 (stereo unspecified)	i	i	1%	0%	30	-5%
COc1ccc(C(=O)N2CC(=O)Nc3ccc(Br)cc3C2c2ccc(F)cc2)cc1OC (stereo unspecified)	i	i	-3%	-4%	-13	-9%
CCN(CC)S(=O)(=O)c1ccc2c(c1)N(CC(=O)NCCCN1CCN(c3cc(Cl)ccc3C)CC1)C(=O)CO2	i	i	0%	-26%	78*	?
O=C(Nc1ccc(N2CCC(N3CCCCC3)CC2)c(C(=O)O)c1)c1ccc(Br)cc1	i	i	2%	1%	3	?
CN1CCCN(C(=O)c2cccc(-c3ccc(/C=C4\C(=O)Nc5ccc(Cl)cc54)o3)c2)CC1	/	/	/	/	/	7.9µM*
O=S(=O)(c1cccc(Cl)c1)n1c(/C=C/c2ccccc2Cl)nc2ccccc21	i	i	10%	-14%	13	6.3µM*
O=S(=O)(c1cccc2c(I)cccc12)N1CCCNCC1	/	/	/	/	39	40µM*!
O=C(O)C1(C(=O)O)CCC1.[NH2-].[NH2-].[Pt+2]	/	/	/	/	43	18µM*
Cc1csc(CNc2ncnc3ccc(-c4ccc5c(c4)OCO5)cc23)c1	/	/	/	/	/	2%[57.5 µM]
CCOc1ccc(-c2cn3c(n2)sc2cc(C(=O)NCCCN(CC)CC)ccc23)cc1	i	i	0%	?	-9	40µM*
O=c1c(-c2ccc(O)cc2)coc2cc(O)cc(O)c12	/	/	/	19%	-12	71µM*!
SMILES	B2AR arrestin ag	PTAP-TSG101 blk	GALK inh	OvCa metastasis	GPR32 ag	NTMT1 inhibitor
CCCCN(CCCC)C(C(N)=O)c1ccc(OC)cc1 (stereo unspecified)	/	/	/	/	-5	-24%[57.5 µM]
CN(c1ccc(NC(=O)Nc2ccc(OC(F)(F)F)cc2)cc1)c1ccnc(Nc2cccc(S(N)(=O)=O)c2)n1	/	/	/	/	/	12%
CCCN1C(=O)c2[nH]nc(-c3ccc(F)cc3)c2C1c1ccccn1 (stereo unspecified)	i	i	-6%	-1%	-25	?
CCn1c(=O)cc(OCC(=O)Nc2cc(OC)c(OC)c(OC)c2)c2ccccc21	i	i	8%	-5%	90*	8%
CCN(CC)CCOc1ccccc1C(=O)CCc1ccccc1	/	/	/	/	107*	24%[57.5 µM]
Cn1ccc2c(OCC(=O)NCc3ccc(F)cc3)cccc2c1=O	i	i	-4%	i	68*	-7%
CC(C)(C)c1ccc(Cn2c(Cc3ccccc3)nc3ccccc32)cc1	i	i	2%	-1%	-43	-1%
N#Cc1nc(NCCCO)nc(Nc2ccccc2)n1	/	/	/	/	/	8%
Cc1cccc(C(=O)Nc2c(C(=O)NCc3ccc(Cl)cc3)sc3nc(C)cc(C)c23)c1	i	i	0%	-1%	-21	11%
CCOc1ccccc1NC(=O)N1CCN(C)c2ncccc21	i	i	9%	5%	5	89µM*
CCc1ccc(NC(=O)CSc2nc3n[nH]c(C)c3c(=N)n2-c2ccccc2C)cc1	i	i	-2%	i	62*	5%
CCOc1ccccc1NC(=O)c1cc2ccc3cccnc3c2[nH]1	i	i	-1%	i	1	0%
Cc1cccc(N2CCN(c3ccc(C(=O)O)cc3NC(=O)c3cccc(Cl)c3)CC2C)c1 (stereo unspecified)	i	i	0%	3%	5	79µM*
O=C(NCCCc1nc2ccccc2n1Cc1ccc(Cl)cc1Cl)c1ccco1	i	i	10%	i	97*	/
Cc1ccc(N2CCN(C(=O)c3ccc4c(Cl)c5c(nc4c3)CCCC5)CC2)c(C)c1	i	i	10%	80%	-4	4%
C/C1=C\C[C@]2(C)C(=O)C(O)=C([C@H](C)CO)[C@H]2C/C=C(\C)[C@@H](O)CC/C(C)=C/CC1	/	/	/	/	/	-10%[29.8 µM]
C1=C/COCc2cc(ccc2OCCN2CCCC2)Nc2nccc(n2)-c2cccc(c2)COC/1	/	/	/	/	/	25µM*

Source: PubChem
